In PubChem BioAssay:
Where “and” joins values, the source holds several entries; their conditions need not be identical. Equal entries are not always repeated. Calls of active or inactive are those of the source.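 The calls were made as follows, unless noted: active = thallium flux through the channel raised or lowered by more than 3 SD from vehicle-only wells, actives on both sides; inactive = the rest.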

Columns and labels:
[1] = tested on: Hepatitis C virus NS3 helicase; experiment: blockers of NS3h binding to DNA – biochemical, fluorescence polarization, NIH Clinical Collection, primary screen (AID 743270; call rule not given here); conditions: NS3 helicase binding to Cy5-dT15 DNA, stronger effect = higher value, concentration not given here
[2] = molecular target: Single-stranded DNA-binding protein (Escherichia coli (strain K12)) (UniProt P0AGE0); experiment: SSB-ssDNA binding inhibitors – biochemical, fluorescence polarization, NIH Clinical Collection, counter-screen for HCV NS3 helicase inhibitor project (AID 743271; in the data active = inhibition above about 28%); conditions: E. coli SSB-DNA binding, stronger effect = higher value, concentration not given here
[3] = compounds distorting NS3 helicase fluorescence signal – biochemical, NIH Clinical Collection, artefact control for HCV NS3 helicase inhibitor project (AID 743272; call rule not given here;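 also: HCV NS3 helicase with a Cy5 labelled single stranded DNA probe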); conditions: fluorescence interference counterscreen, HCV NS3 helicase assay; stronger effect = lower value
[4] = Wnt pathway potentiators raising nuclear beta-catenin – imaging, WNT3A-conditioned medium, mouse C2C12, NPC library, primary screen (AID 1117326; in the data active = nuclear beta-catenin stimulation mostly above about 4.2%, no sharp cut-off; inactive = mostly below about 10%); conditions: stronger effect = higher value
[5] = stimulators of insulin release from INS-1E, primary screen, cell-based, 5 mM glucose, NPC library (AID 1117329;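 active = compound raises insulin release from rat beta cells at 5 mM glucose, no numeric limit stated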); conditions: rat INS-1E insulin secretion, at 10 µM, stronger effect = higher value
[6] = growth inhibition of GSK3B-pretreated HCT116 cells – cell-based, CellTiter-Glo, 0.2 to 20 µM (AID 1117336;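 active = compounds lowering colon cancer cell viability after pretreatment blocking the GSK3B kinase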); conditions: HCT116 viability after GSK3B inhibitor, at 20 µM, stronger effect = higher value
[7] = inhibition of endothelial tube formation, primary screen, imaging, VEGF stimulated, CD31 staining, tube area, NPC library (AID 1117340;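 active = compound that reduces growth-factor-driven endothelial tube area in a mixed cell culture, no cutoff stated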); conditions: VEGF-stimulated ADSC/ECFC co-culture, at 10 µM, stronger effect = higher value
[8] = GLP1 release stimulators, primary, NCI-H716, NPC library (AID 1117341;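 active = compound raises GLP1 secretion from the human gut endocrine cells, with no numeric limit stated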); conditions: NCI-H716 cells, at 10 µM, stronger effect = higher value
[9] = HCT116 colon cancer cell growth inhibition, primary screen, CellTiter-Glo luminescence, NPC library (AID 1117342;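 active = compounds that lower survival of HCT116 colon cancer cells in the luminescence readout, no numeric limit stated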); conditions: at 20 µM (top of the series)
[10] = reduced SW480 viability measured with CellTiter-Glo, NPC library, primary (AID 1117343;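 active = compounds that lower viability of the colon cancer cells in the luminescence readout, with no numeric limit stated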); conditions: CellTiter-Glo luminescence; at 20 µM (top of the series)
[11] = NPC library primary testing for decreased DLD-1 cell viability via CellTiter-Glo (AID 1117346;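 active = compounds that lower survival of DLD-1 colon cancer cells in the luminescence readout, no cutoff given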); conditions: DLD-1 viability, CellTiter-Glo luminescence; at 20 µM (top of the series)
[12] = molecular target: 6-phosphogluconate dehydrogenase, decarboxylating (Homo sapiens) (UniProt P52209); experiment: inhibition of human phosphogluconate dehydrogenase – biochemical, recombinant enzyme, NADPH absorbance, primary screen (AID 1159550;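 active = at least 20% inhibition of 6-phosphogluconate dehydrogenase activity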); conditions: recombinant 6PGD, NADPH absorbance 341 nm; at 10 µM; stronger effect = higher value
[13] = EMT-state selective cytotoxicity in co-culture – imaging, PC-3E GFP, TEM4-18 mCherry, primary screen (AID 1345086;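 active = compounds killing one labelled cell type while sparing the other, by normalised counts and ratio limits, not self-fluorescent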;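 as to all read-outs here: cells exposed to compound for 72 h before imaging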;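 as to red/green cell ratio (normalised): normalised mesenchymal count divided by normalised epithelial count so high means epithelial killing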); conditions: PC-3E GFP / TEM4-18 mCherry co-culture, imaging cell counts, at 1 µM; for red/green cell ratio (normalised): actives lie on both sides, counts scaled to control wells, 1 = unselective
[14] = MELAS cybrid and Rieske KO viability enhancers – cell-based, MELAS cybrids, Rieske KO mouse fibroblasts, CellTiter-Glo, primary screen (AID 1508586;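 active = mean z-score across replicates of 1.96 or higher in either the MELAS or the Rieske mutant cell line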;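 also: z relative to plate mean and SD of compound and empty wells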); conditions: low glucose
[15] = molecular target: NAD(+) hydrolase SARM1 (Homo sapiens) (UniProt Q6SZW1); experiment: blocking NAD cleavage by SARM1 SAM-TIR – cell lysate, NAD-Glo luminescence (AID 1508614;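 active = compound whose remaining NAD level is above about 45 nM, limit read from the data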;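 also: higher remaining NAD means stronger inhibition of SARM1 NADase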); conditions: SAM-TIR HEK293T lysate NADase, at 1 µM, stronger effect = higher value
[16] = molecular target: Mitogen-activated protein kinase 7 (Homo sapiens) (UniProt Q13164); experiment: Gal4-ERK5 driven luciferase induction – cell-based, HTS, primary screen (AID 1508626;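 active = luciferase signal above three times the same-plate solvent-only control wells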;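 also: luciferase driven by Gal4-ERK5 fusion binding five Gal4 sites before minimal TATA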); conditions: HeLa Gal4-ERK5 transactivation, 18 h, at 5 µM, stronger effect = higher value
F380Y = experiment: BK channel mutant inhibitors and activators – cell-based, U2OS BacMam, thallium flux, beta subunits, selectivity assay, profiling panel (AID 1259406); conditions: U2OS BacMam BK variants, at 30 µM;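 also: initial slope of Thallos dye fluorescence rise after thallium is added; log ratio against the mean of 0.3% DMSO vehicle wells on the same plate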
F380Y/beta2Delta = experiment: as above; conditions: U2OS BacMam BK variants, at 30 µM
[17] = molecular target: Calcium-activated potassium channel subunit alpha-1 (Homo sapiens) + Leucine-rich repeat-containing protein 26 (Homo sapiens) (UniProt Q12791+Q2I0M4); experiment: as above; conditions: U2OS BacMam BK variants, F380Y/Slo1WT/gamma1, at 30 µM
[18] = viability loss with induced miR-34 in A549 – imaging, A549 dox-inducible miR-34, nuclei and caspase counts, primary screen (AID 1347080;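 active = compounds whose cell count with miR-34 switched on is under 0.7 times the count with it off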); conditions: A549 miR-34 inducible, Hoechst nuclei count, 48 h
[19] = measured here: epithelial PC-3E GFP cell survival
[20] = measured here: mesenchymal TEM4-18 mCherry cell survival
[21] = MELAS cybrid survival, CellTiter-Glo 48 h, stronger effect = higher value
[22] = Rieske KO mouse fibroblast survival, CellTiter-Glo 72 h
[23] = stronger effect = lower value, cell number ratio, induced over uninduced
[24] = measured here: relative caspase fold change +Dox/-Dox
[25] = measured here: total cells with miR-34 induction, stronger effect = lower value
[26] = measured here: total cells without miR-34 induction

Sequence of 6-phosphogluconate dehydrogenase, decarboxylating (Homo sapiens) (P52209 whole entry, looked up): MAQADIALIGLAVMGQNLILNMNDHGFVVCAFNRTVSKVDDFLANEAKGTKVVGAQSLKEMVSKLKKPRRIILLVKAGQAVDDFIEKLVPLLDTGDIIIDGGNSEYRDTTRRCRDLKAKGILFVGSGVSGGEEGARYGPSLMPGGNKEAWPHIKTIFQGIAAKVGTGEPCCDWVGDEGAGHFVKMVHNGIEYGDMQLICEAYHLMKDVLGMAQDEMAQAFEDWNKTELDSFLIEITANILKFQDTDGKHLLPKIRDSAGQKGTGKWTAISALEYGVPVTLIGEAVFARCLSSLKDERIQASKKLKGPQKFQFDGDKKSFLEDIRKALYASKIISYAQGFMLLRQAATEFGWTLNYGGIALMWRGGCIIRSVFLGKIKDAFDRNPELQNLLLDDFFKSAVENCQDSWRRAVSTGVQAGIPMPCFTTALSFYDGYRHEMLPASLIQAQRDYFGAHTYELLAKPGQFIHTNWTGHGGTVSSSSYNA
Sequence of Calcium-activated potassium channel subunit alpha-1 (Homo sapiens) + Leucine-rich repeat-containing protein 26 (Homo sapiens) (Q2I0M4 whole entry, looked up, one chain of several): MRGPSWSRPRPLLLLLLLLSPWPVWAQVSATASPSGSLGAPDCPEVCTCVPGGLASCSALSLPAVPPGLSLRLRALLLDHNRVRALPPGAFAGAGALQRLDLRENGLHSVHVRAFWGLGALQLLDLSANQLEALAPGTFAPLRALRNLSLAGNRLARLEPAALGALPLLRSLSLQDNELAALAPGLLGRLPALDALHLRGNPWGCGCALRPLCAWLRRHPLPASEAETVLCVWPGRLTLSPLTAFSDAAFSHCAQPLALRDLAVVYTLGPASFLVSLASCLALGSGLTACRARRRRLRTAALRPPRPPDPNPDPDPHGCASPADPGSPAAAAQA
Sequence of Mitogen-activated protein kinase 7 (Homo sapiens) (Q13164 whole entry, looked up, the tested form may be a part): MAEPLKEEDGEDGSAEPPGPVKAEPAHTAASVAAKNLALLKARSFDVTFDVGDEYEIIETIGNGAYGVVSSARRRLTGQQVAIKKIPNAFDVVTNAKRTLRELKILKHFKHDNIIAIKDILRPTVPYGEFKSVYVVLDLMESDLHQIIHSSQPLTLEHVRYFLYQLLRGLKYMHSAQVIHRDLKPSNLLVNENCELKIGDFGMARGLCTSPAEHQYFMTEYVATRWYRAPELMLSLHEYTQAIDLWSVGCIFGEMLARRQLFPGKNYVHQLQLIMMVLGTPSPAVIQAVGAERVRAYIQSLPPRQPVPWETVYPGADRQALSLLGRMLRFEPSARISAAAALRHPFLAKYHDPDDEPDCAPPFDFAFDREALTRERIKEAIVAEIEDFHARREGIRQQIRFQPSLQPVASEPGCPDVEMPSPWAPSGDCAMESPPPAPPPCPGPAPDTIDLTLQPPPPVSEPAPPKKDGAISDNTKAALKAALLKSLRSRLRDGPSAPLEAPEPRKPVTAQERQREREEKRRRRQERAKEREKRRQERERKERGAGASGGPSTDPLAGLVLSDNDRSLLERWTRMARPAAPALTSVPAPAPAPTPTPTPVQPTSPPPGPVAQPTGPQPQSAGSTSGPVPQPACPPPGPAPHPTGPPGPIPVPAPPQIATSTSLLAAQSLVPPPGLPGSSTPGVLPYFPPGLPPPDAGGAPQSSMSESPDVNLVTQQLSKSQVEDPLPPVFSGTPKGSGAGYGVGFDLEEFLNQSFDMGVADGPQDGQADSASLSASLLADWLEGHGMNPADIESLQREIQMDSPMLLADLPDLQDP
Sequence of NAD(+) hydrolase SARM1 (Homo sapiens) (Q6SZW1 whole entry, looked up, the tested form may be a part): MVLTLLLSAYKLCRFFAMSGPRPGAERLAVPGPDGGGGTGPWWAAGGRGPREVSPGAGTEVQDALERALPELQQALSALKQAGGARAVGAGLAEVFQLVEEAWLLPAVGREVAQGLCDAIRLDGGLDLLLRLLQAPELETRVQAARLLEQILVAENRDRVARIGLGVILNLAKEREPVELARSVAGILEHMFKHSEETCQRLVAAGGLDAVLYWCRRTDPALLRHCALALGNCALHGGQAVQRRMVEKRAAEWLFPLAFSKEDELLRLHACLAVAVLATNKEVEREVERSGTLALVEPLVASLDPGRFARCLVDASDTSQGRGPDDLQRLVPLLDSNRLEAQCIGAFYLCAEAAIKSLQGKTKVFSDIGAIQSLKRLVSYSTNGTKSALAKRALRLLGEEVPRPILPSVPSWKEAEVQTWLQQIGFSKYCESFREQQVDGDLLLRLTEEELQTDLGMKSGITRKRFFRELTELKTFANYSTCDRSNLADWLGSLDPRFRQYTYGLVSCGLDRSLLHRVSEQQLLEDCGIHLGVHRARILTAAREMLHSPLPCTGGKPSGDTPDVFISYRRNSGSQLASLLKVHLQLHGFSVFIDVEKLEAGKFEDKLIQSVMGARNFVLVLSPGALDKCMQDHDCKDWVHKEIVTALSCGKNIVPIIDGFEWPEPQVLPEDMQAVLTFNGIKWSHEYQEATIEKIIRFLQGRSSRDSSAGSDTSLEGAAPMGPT

CN[C@@H]1[C@H](O)[C@H](NC)[C@H]2O[C@@]3(O)C(=O)C[C@@H](C)O[C@H]3O[C@@H]2[C@H]1O
active: GLP1 secretion stimulation [8] 23.7%
0.169 and 0.769: z-score [14, 22]
3.5%: nuclear beta-catenin stimulation ([4]; stimulation, at 2 µM)
inactive: inhibition [1] -5% | inhibition [2] -4.29% | fluorescence ratio [3] 1.01 | nuclear beta-catenin stimulation ([4]; at 10 µM) 0.2% | insulin secretion stimulation [5] -0.2% | viability decrease [6] 12.5% | tube area decrease [7] -8.4% | inhibition of viability [9] 6.2% | viability decrease (inhibition) [10] 12.1% | viability decrease (inhibition) [11] 3.7% | inhibition [12] -6.86% | red/green cell ratio (normalised) [13] 1.39 | z-score [14, 21] 0.0203 and 0.894 | remaining NAD [15] 10 nM | luciferase signal [16] 44 AU | log fold change Tl+ flux (F380Y) -0.0285 | log fold change Tl+ flux (F380Y/beta2Delta) -0.0192 | log fold change Tl+ flux [17] 0.021
1.31: normalised cell number [13, 20]
0.94: normalised cell number [13, 19]

CC(=O)OCC[N+](C)(C)C
1.22: normalised cell number [13, 19]
-0.06 and -0.687: z-score [14, 22]
1.3: normalised cell number [13, 20]
inactive: inhibition [1] -0.45% | inhibition [2] 0.29% | fluorescence ratio [3] 1.01 | nuclear beta-catenin stimulation ([4]; at 10 µM) 0.6% | insulin secretion stimulation [5] 0.3% | viability decrease [6] -38.1% | tube area decrease [7] 19.9% | GLP1 secretion stimulation [8] -5.3% | inhibition of viability [9] 10.1% | viability decrease (inhibition) [10] 2.1% | viability decrease (inhibition) [11] -14.9% | inhibition [12] 14.7% | red/green cell ratio (normalised) [13] 1.07 | z-score [14, 21] -0.299 and 0.505 | remaining NAD [15] 10 nM | luciferase signal [16] 60 AU | log fold change Tl+ flux (F380Y) 0.0119 | log fold change Tl+ flux (F380Y/beta2Delta) -0.0134 | log fold change Tl+ flux [17] 0.00764
2.2%: nuclear beta-catenin stimulation ([4]; stimulation, at 2 µM)

COc1ccc([C@@H]2Sc3ccccc3N(CCN(C)C)C(=O)[C@@H]2OC(C)=O)cc1
-0.4%: nuclear beta-catenin stimulation ([4]; stimulation, at 2 µM)
inactive: inhibition [1] -3.18% | inhibition [2] -2.76% | fluorescence ratio [3] 0.98 | nuclear beta-catenin stimulation ([4]; at 10 µM) 0.5% | insulin secretion stimulation [5] 1.15% | viability decrease [6] 17% | tube area decrease [7] -3.8% | GLP1 secretion stimulation [8] 2.5% | inhibition of viability [9] 32.9% | viability decrease (inhibition) [10] 47.4% | viability decrease (inhibition) [11] 32.3% | inhibition [12] -12.8% | z-score [14, 21] 0.628 and 0.162 | remaining NAD [15] 10 nM | luciferase signal [16] 68 AU | log fold change Tl+ flux (F380Y) 0.0589 | log fold change Tl+ flux (F380Y/beta2Delta) -0.00376 | log fold change Tl+ flux [17] 0.0123
-0.0359 and -0.282: z-score [14, 22]

CC(C)C1CCC(C(=O)N[C@H](Cc2ccccc2)C(=O)O)CC1 (stereo partly specified)
inactive: inhibition [1] -0.4% | inhibition [2] 2.98% | nuclear beta-catenin stimulation ([4]; at 10 µM) -0.5% | viability decrease [6] -22.6% | tube area decrease [7] -2.3% | GLP1 secretion stimulation [8] 2.1% | inhibition of viability [9] -6.47% | viability decrease (inhibition) [10] 1% | viability decrease (inhibition) [11] -23.8% | inhibition [12] 0.904% | fold change [18, 23] 0.871 | z-score [14, 21] -0.215 and -1.18 | remaining NAD [15] 10 nM | luciferase signal [16] 80 AU | log fold change Tl+ flux (F380Y) -0.00809 | log fold change Tl+ flux (F380Y/beta2Delta) 0.0541 | log fold change Tl+ flux [17] 0.0401
1.37: fold change [18, 24]
8810: cell count [18, 25]
0.2%: nuclear beta-catenin stimulation ([4]; stimulation, at 2 µM)
active: fluorescence ratio [3] 0.74 | insulin secretion stimulation [5] 49.4%
-0.618 and -0.816: z-score [14, 22]
10100: cell count [18, 26]

CCCCCCCCCCC[C@@H](C[C@@H]1OC(=O)[C@H]1CCCCCC)OC(=O)[C@H](CC(C)C)NC=O
9060: cell count [18, 26]
inactive: inhibition [1] -7.52% | inhibition [2] -0.1% | fluorescence ratio [3] 0.95 | nuclear beta-catenin stimulation ([4]; at 10 µM) 2.8% | insulin secretion stimulation [5] -1.7% | viability decrease [6] 42.4% | GLP1 secretion stimulation [8] 0.9% | inhibition of viability [9] 32.5% | inhibition [12] -8.26% | fold change [18, 23] 0.867 | remaining NAD [15] 10 nM | luciferase signal [16] 48 AU | log fold change Tl+ flux (F380Y) 0.0597 | log fold change Tl+ flux (F380Y/beta2Delta) 0.0435 | log fold change Tl+ flux [17] 0.0135
4.5%: nuclear beta-catenin stimulation ([4]; stimulation, at 2 µM)
active: tube area decrease [7] 102% | viability decrease (inhibition) [10] 107% | viability decrease (inhibition) [11] 79.1%
7850: cell count [18, 25]
2.26: fold change [18, 24]

C[C@H]1C[C@@H]2[C@H]([C@@H](O)C[C@@]3(C)[C@H]2CC[C@]3(O)C(=O)CO)[C@@]2(C)C=CC(=O)C=C12
7490 and 7930 and 7360: cell count [18, 26]
inactive: inhibition [1] -1.36% | inhibition [2] 1.81% | fluorescence ratio [3] 1.04 | nuclear beta-catenin stimulation ([4]; at 10 µM) -1.3% | insulin secretion stimulation [5] 2.2% | viability decrease [6] -8.4% | tube area decrease [7] -6.1% | GLP1 secretion stimulation [8] 1% | inhibition of viability [9] 2.5% | viability decrease (inhibition) [10] 3.7% | viability decrease (inhibition) [11] -5% | inhibition [12] 12.4% | fold change [18, 23] 0.959 and 0.809 and 0.808 | z-score [14, 21] 0.0891 and -0.0037 | remaining NAD [15] 10 nM | luciferase signal [16] 100 AU | log fold change Tl+ flux (F380Y) 0.00302 | log fold change Tl+ flux (F380Y/beta2Delta) 0.00102 | log fold change Tl+ flux [17] -0.0378
0%: nuclear beta-catenin stimulation ([4]; stimulation, at 2 µM)
7180 and 6410 and 5950: cell count [18, 25]
0.739 and 1.35 and 1.33: fold change [18, 24]
-0.286 and 1.09: z-score [14, 22]
